# Screening results: PubChem BioAssay, National Center for Advancing Translational Sciences (NCATS)
# A selection: hits, their analogues and other compounds. The true share with any hit is near 3.8%.
# rTrxR1 inhibitor = qHTS Assay for Inhibitors of Mammalian Selenoprotein Thioredoxin Reductase 1 (TrxR1): qHTS; recombinant rTrxR1, NADPH fluorescence consumption, selenite substrate; Potency, µM (series often up to 114 µM), for inactives: at the highest dose activity change, negative = inhibition, hits mostly inhibitors; actives 1% (n = 390,000); further: nearly all actives have a fitted effect of over 65% in size
#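 Rat TrxR1 (90 nM in the dispensed reagent) was pre-reduced with 400 uM NADPH for 5 min at room temperature, then incubated with compound for 15 min. After 400 uM selenite was added, NADPH fluorescence (Ex 340/Em 450 nm) was followed for 8 min.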
# GCN5L2 inh = qHTS Assay for Inhibitors of GCN5L2. Potency, µM (top dose mostly 58.9 µM), for the others: at the top dose activity change, negative = inhibition, usual class: inhibitors. Histone acetyltransferase KAT2A (Homo sapiens), Q92830. GCN5L2 HAT assay, ThioGlo1 CoA-SH fluorescence. actives 0.21% (n = 390,000)
#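 Compounds, pin-transferred from DMSO stocks, meet 20nM GCN5L2 for 15 min before the reaction begins with H3(1-25) peptide (75uM) and acetyl-CoA (70uM). Thiol-reactive ThioGlo1 reports CoA release over 20 min at room temperature.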
# Sfp inh = qHTS Assay for Inhibitors of Bacillus subtilis Sfp phosphopantetheinyl transferase (PPTase). 4'-phosphopantetheinyl transferase ffp (Bacillus subtilis), Q9F4F7. Biochemical Sfp PPTase activity, qHTS. Potency, µM, inactives show largest response in the series, negative = inhibition, hits mostly inhibitors. actives 3.5% (n = 310,000). AID 1490, 2009;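 further: the enzyme is Sfp with the accession as filed and its product quenches rhodamine fluorescence; 0% = enzyme reaction without inhibitor and -100% = no enzyme wells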
#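 Compounds were incubated with enzyme (final 15 nM) for 15 min at room temperature before substrate addition started the reaction. Fluorescence at 525 nm excitation, 598 nm emission was recorded immediately and after 30 minutes.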
# VDR inhibitor = Inhibitors of the vitamin D receptor (VDR): qHTS; Vitamin D3 receptor (Homo sapiens), P11473; VDR-SRC2-3 peptide fluorescence polarization, 2 h; Potency, µM, inactives show max response, negative = inhibition, actives largely listed as inhibitors; actives 0.93% (n = 400,000); AID 504847, 2011
# Target sequence (P11473 whole entry, looked up): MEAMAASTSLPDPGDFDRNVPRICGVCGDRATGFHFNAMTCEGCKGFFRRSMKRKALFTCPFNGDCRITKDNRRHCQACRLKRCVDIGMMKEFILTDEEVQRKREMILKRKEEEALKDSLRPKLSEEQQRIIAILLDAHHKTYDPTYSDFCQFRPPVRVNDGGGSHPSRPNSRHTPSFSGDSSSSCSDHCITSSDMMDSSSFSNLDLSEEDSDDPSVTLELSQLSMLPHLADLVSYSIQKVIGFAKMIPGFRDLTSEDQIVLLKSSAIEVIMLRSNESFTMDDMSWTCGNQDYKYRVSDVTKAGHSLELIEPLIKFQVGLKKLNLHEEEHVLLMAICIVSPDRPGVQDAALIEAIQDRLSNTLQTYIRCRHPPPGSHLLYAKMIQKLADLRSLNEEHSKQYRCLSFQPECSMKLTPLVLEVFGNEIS
#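 Measured by FP: displacement of SRC2-3 coactivator peptide from VDR by library compounds, following a two-hour ambient incubation.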
# GLS inhibitor = qHTS for Inhibitors of Glutaminase (GLS); actives 0.21% (n = 410,000); Potency, µM (doses to about 45.5 µM), for the others: at the top dose activity change, negative = inhibition, most hits filed as inhibitors; GLS enzymatic activity, qHTS titration
#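 Read-out is an Amplex red fluorescence increase coupled through glutamate oxidase and HRP, measured before and after 30 min room-temperature incubation. hKGA is in 45 mM KH2PO4 (pH 8.2) with 0.02% Tween-20; glutamine added as 1mM solution.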
# TrxR1 substrate = qHTS Assay for Substrates of Mammalian Selenoprotein Thioredoxin Reductase 1 (TrxR1): qHTS; Thioredoxin reductase 1, cytoplasmic (Rattus norvegicus), O89049; actives 0.01% (n = 390,000); Potency, µM (titrated, usually from 114 µM), inactives show top-dose activity change, negative = substrate turnover; purified TrxR1 substrate turnover, NADPH consumption readout; further: nearly all actives have a fitted effect of over 50% in size
#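 Rat TrxR1, dispensed at 90 nM, was prereduced with 400 uM NADPH (final) for 5 min at ~22 deg C, then incubated with compound 15 min before 400 uM selenite. A first-read NADPH fluorescence drop versus no-compound background flagged substrates.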
# Starred values were filed as active, the others as inactive; ? = inconclusive; · = not tested or not shown; ! = not confirmed by another sample; [ ] = dose if it differs, or a comment. The call rests on the fitted dose curve; in most records, active means well fitted curve in the direction sought with a large enough effect; inconclusive means small, poorly fitted or top-dose-only effect, or another doubt; inactive means no such curve, though single readings can be large; an effect the other way counts as inactive or inconclusive. Unless noted, on the % scale 0 is the no-effect control and ±100 the full control effect; potency means the concentration at half of the fitted maximal effect.
SMILES,rTrxR1 inhibitor,GCN5L2 inh,Sfp inh,VDR inhibitor,GLS inhibitor,TrxR1 substrate
NC(=S)Cc1nc2n(n1)Cc1ccccc1-2,-9%,-3%,56µM*,-26%,6%,-10%
Cc1nc2ccccc2c(=O)n1NS(C)(=O)=O,16%[57.1 µM],0%,-2%,-2%,0%,10%[57.1 µM]
COc1cccc(C(C[N+](=O)[O-])c2c(C)[nH]n(-c3ccccc3)c2=O)c1 (stereo not drawn),?,-17%,28µM*,?,?,0%
COC(=O)CN(Cc1ccco1)S(=O)(=O)c1ccccc1,-24%,-30%,56µM*,-12%,0%,10%
COCCN1C(=O)c2oc3ccc(C)cc3c(=O)c2C1c1ccc(C(=O)OC)cc1 (stereo not drawn),21%,-4%,·,1%,-5%,0%
Cc1nc2c(C(=O)NCc3ccc4c(c3)OCO4)c[nH]n2c(=O)c1Cl,14%,-3%,45µM*,-28%,15%,15%
Clc1ccc(Oc2cnc3ccccc3n2)cc1,12%,-4%,-16%,-4%,2%,-5%
CC(C)c1ccc(CN(C(=O)/C=C/c2ccco2)C2CCS(=O)(=O)C2)cc1 (stereo not drawn),14µM*,-3%,?,?,12%,0%[57.1 µM]
Fc1ccc(-c2csc(=S)[nH]2)cc1,-20%,5%,11µM*,79µM*,0%,-3%
CCOC(=O)CSc1nc2ccccc2n2cnnc12,?,-4%,56µM*,-2%,-3%,3%
COc1ccc(N=C2C(=S)N(c3ccc(OC)cc3)C(=NS(=O)(=O)c3ccccc3)N2c2ccccc2)cc1,-10%[11.4 µM],·,·,?,14%,6%[11.4 µM]
COc1ccc(N2Cc3cccc(C(=O)Nc4cc(C)cc(C)c4)c3C2=O)cc1,9%,-26%,·,-8%,6%,0%
Cc1ccc2oc(C(=O)NCc3ccc4c(c3)OCO4)c(C)c2c1,15%[57.1 µM],·,-10%,4%,-7%,8%[57.1 µM]
CS(=O)(=O)N(CC(=O)Nc1ccccc1C(=O)NCCc1ccccc1)c1ccc2c(c1)OCCO2,39%[57.1 µM],-13%,11%,4%,-1%,15%[57.1 µM]
N=C1S/C(=C\c2ccc(-c3cccc(Cl)c3)o2)C(=O)N1c1nccs1,-17%,36%,35µM*,-4%,-9%,-12%
C/C(N)=C(/C#N)C(=O)CSc1nc2ccccc2c(=O)n1Cc1ccc(C)cc1,-25%,-13%,?,9%,1%,-16%
COc1cc(OC)c(C(=O)C=Cc2ccc(OC)c(OC)c2)c(OC)c1,?,·,·,27%,-12%,-21%
C=CC(C)(C)c1c(O)c(CC=C(C)C)c(O)c2c(=O)c3ccc(O)c(O)c3oc12,9%,·,·,9%,6%,-3%
CCOC(=O)c1scc(-c2ccccc2)c1S(=O)(=O)Nc1ccc(N(C)C)cc1,9%[57.1 µM],-2%,·,20µM*,39%,-3%[57.1 µM]
CCC(C)N(C(=O)COc1ccc(Cl)c2cccnc12)C1CCS(=O)(=O)C1 (stereo not drawn),17%,-17%,·,-11%,-2%,19%
O=C(O)COc1ccccc1/C=N/NC(=O)c1ccncc1,·,-13%,50µM*,8%,3%,·
Cc1ccc(-c2nnc(N3CCN(C(=O)c4ccco4)CC3)c3ccccc23)cc1,56µM*,-2%,-5%,-5%,14%,-5%
COc1cccc(CN2CCC(C(=O)N3CCN(c4ccccc4F)CC3)CC2)c1,?,2%,-11%,14%,4%,-4%
O=C(O)c1ccccc1NC(=S)NC(=O)c1sc2ccccc2c1Cl,20%[57.1 µM],-15%,45µM*,?,-2%,18%[57.1 µM]
CN(C)CCCN(C(=O)c1ccc2c(c1)CCCC2)c1nc2ccc(Cl)cc2s1,-9%,6%,35µM*,-8%,11%,-8%
SMILES,rTrxR1 inhibitor,GCN5L2 inh,Sfp inh,VDR inhibitor,GLS inhibitor,TrxR1 substrate
Cn1c(=O)c2nc3ccc(NC(=O)C(F)(F)F)cc3nc2n(C)c1=O,14%,0%,·,-6%,3%,11%
Cc1ccc(S(=O)(=O)Nc2cc3c(C(=O)OCc4ccccc4)c(C)oc3c3ccccc23)cc1,-18%,1%,·,-29%,11%,-4%
O=C1NC(=S)SC1=Cc1ccccc1Cl,-32%,·,·,?,24%,-15%
O=C(CSC(=O)c1ccccc1)Nc1ccccc1F,-3%[2.29 µM],-22%,·,79µM*,-19%,-4%[2.29 µM]
C=CCN=C1NN=C(c2cc(C)n(CCOC)c2C)CS1,-10%,-2%,40µM*,2%,-15%,-13%
CSc1ccc(/C=C/C(=O)OCC(=O)N2CCc3ccccc32)cc1,13%,-7%,·,-8%,4%,6%
O=c1[nH]c(=S)[nH]c2nc[nH]c12,?,·,·,-12%,·,-4%
Cc1c(NC(=O)Nc2cccs2)cccc1[N+](=O)[O-],22%,-7%,50µM*,-17%,13%,3%
N=C1N(c2ccccc2)C(=S)C(=Nc2ccccc2)N1c1ccccc1,10%[11.4 µM],·,·,8.9µM*,-4%,4%[11.4 µM]
Nc1ccc(N2CCCCC2)c(S(=O)(=O)Nc2ccccc2Cl)c1,7%,-15%,28µM*,-14%,19%,-6%
CN1CCN(c2cc(=O)n(C3CCCCC3)c(=O)[nH]2)CC1,25µM*,1%,18%,-3%,9%,4%[57.1 µM]
Cc1ccc(S(=O)(=O)N(CC(=O)N2CCN(c3ccccc3F)CC2)C2CCCCC2)cc1,18%,-5%,1%,-16%,-9%,-5%
C#CCNC(=O)C1=C[C@@H](C)[C@H](CCCO)[C@@H](OCC)O1,18µM*,·,·,-21%,-1%,-2%[57.1 µM]
CSc1nc(-c2ccco2)cc(C(F)(F)F)c1C#N,-6%[57.1 µM],-8%,1%,-25%,-3%,21%[57.1 µM]
N#CC1=C(N)OC2=C(CC/C2=C\c2ccccc2Cl)C1c1ccccc1Cl (stereo not drawn),-20%,2%,-7%,-13%,3%,17%
